Assay results: PubChem BioAssay (NCATS)
Results filed as inconclusive are left out. Calls of active or inactive are those of the source. Calls come from the whole dose curve; as a rule, active = well fitted inhibition curve with a large enough effect; inconclusive = small, poorly fitted or top-dose-only effect; inactive = no such curve, though single readings can be large or run the other way.

Assay: BET inhibitor-based combinations targeting novel dependencies in MECOM-rearranged (r) AML: OCI-AML3 cell line (AID 2202232); note: nearly all actives have a fitted effect of over 35% in size
Conditions: CellTiter-Glo luminescence, 48 h; Potency: OCI-AML3 viability; series mostly up to 46 µM
Outline: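 Luminescent ATP readout (CellTiter-Glo) after 48 hr drug exposure gives viability. Curves span 11 concentrations and are normalized to DMSO and empty wells. Activity is reported as area under the curve and its Z-transform within each cell line.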
Potency is the fitted concentration of half-maximal effect.

| SMILES | Potency |
| --- | --- |
| COc1cc2cc(c1Cl)N(C)C(=O)C[C@H](OC(=O)C(C)C)[C@]1(C)O[C@@H]1[C@H](C)[C@@H]1C[C@@](O)(NC(=O)O1)[C@H](OC)/C=C/C=C(\C)C2 | inactive |
| CO[C@H]1CCC(O[C@H]2C[C@H]([C@]3(C)CC[C@]4(C[C@H](O)[C@@H](C)[C@@H]([C@@H](C)/C=C(\C)C(=O)[C@H](C)C[C@H](C)C(=O)O)O4)O3)O[C@]3(O[C@@H]([C@H]4O[C@@](O)(CO)[C@H](C)C[C@@H]4C)C[C@@H]3C)[C@@H]2C)O[C@@H]1C (stereo partly drawn) | 235 nM (active) |
| COC[C@H]1OC(=O)c2coc3c2[C@@]1(C)C1=C(C3=O)[C@@H]2CC[C@H](O)[C@@]2(C)C[C@H]1OC(C)=O | 10500 nM (active) |
| O=C(CBr)N1CC([N+](=O)[O-])([N+](=O)[O-])C1 | 34000 nM (active) |
| COc1cc([C@@H]2c3cc4c(cc3[C@@H](O)C3COC(=O)C32)OCO4)cc(OC)c1O (stereo partly drawn) | 296 nM (active) |
| COC(=O)[C@]12CCC(C)(C)C[C@H]1[C@H]1C(=O)C=C3[C@@]4(C)C=C(C#N)C(=O)C(C)(C)[C@@H]4CC[C@@]3(C)[C@]1(C)CC2 | 2630 nM (active) |
| Cn1c(CCCCCCC(=O)NO)nc2cc(N(CCCl)CCCl)ccc21 | 2350 nM (active) |
| C/C1=C/C[C@@H](/C(C)=C/c2csc(C)n2)OC(=O)C[C@H](O)C(C)(C)C(=O)[C@H](C)[C@@H](O)[C@@H](C)CCC1 | 59 nM (active) |
| C#CCN(C)[C@H](C)Cc1ccccc1 | inactive |
| N[C@@H]1C[C@H]1c1ccccc1 | inactive |
| C[C@H]1CCC/C=C/C2C[C@H](O)C[C@H]2[C@H](O)/C=C/C(=O)O1 (stereo partly drawn) | 417 nM (active) |
| COC[C@@H](NC(C)=O)C(=O)NCc1ccccc1 | inactive |
| CC1(C)CC(O)CC(C)(C)N1O | inactive |
| CC(C)[C@]12O[C@H]1[C@@H]1O[C@@]13[C@@]1(C)CCC4=C(COC4=O)[C@@H]1C[C@@H]1O[C@@]13C2=O | 59 nM (active) |
| C[C@@]12OC(=O)[C@]1([C@@H](O)[C@@H]1C=CCCC1)NC(=O)[C@@H]2CCCl | 20.9 nM (active) |
| CN(C)NC(=O)CCC(=O)O | inactive |
| C[C@]12CC[C@@H]3[C@@H](CCC4=CC(=O)CC[C@@H]43)[C@@H]1CC[C@@H]2OC(=O)CCc1ccccc1 | inactive |
| COCC1(CO)C(=O)C2CCN1CC2 (stereo not drawn) | 4680 nM (active) |
| COc1cc2c(cc1F)C(c1ccccc1Cl)=Nc1c(n[nH]c1C)N2 | 3720 nM (active) |
| CC(=O)OC[C@H]1O[C@@H]([S-])[C@H](OC(C)=O)[C@@H](OC(C)=O)[C@@H]1OC(C)=O.CC[PH+](CC)CC.[Au] | 296 nM (active) |
| C[C@@H]1CC[C@@]2(OC1)O[C@H]1C[C@H]3[C@@H]4CC=C5C[C@@H](O[C@@H]6O[C@H](CO)[C@@H](O[C@@H]7O[C@@H](C)[C@H](O)[C@@H](O)[C@H]7O)[C@H](O)[C@H]6O[C@@H]6O[C@@H](C)[C@H](O)[C@@H](O)[C@H]6O)CC[C@]5(C)[C@H]4CC[C@]3(C)[C@H]1[C@@H]2C | 7420 nM (active) |
| O=C(Nc1ccncc1)C(=O)c1cn(Cc2ccc(Cl)cc2)c2ccccc12 | 417 nM (active) |
| C[C@]12CC[C@H](O)CC1=CC[C@@H]1[C@@H]2CC[C@]2(C)C(=O)CC[C@@H]12 | inactive |
| C/C(=C\c1csc(C)n1)[C@@H]1C[C@@H]2O[C@]2(C)CCC[C@H](C)[C@H](O)[C@@H](C)C(=O)C(C)(C)[C@@H](O)CC(=O)O1 | 5.9 nM (active) |

Assay: BET inhibitor-based combinations targeting novel dependencies in MECOM-rearranged (r) AML: MV-4-11 cell line (AID 2202233); note: nearly all actives have a fitted effect of over 45% in size
Conditions: MV-4-11 AML viability, CellTiter-Glo luminescence, 48 h; series mostly up to 46 µM
Outline: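 Luminescent ATP readout (CellTiter-Glo, 15 min at room temperature) after 48 hr drug exposure gave viability. Dose-response curves, normalized to DMSO and empty-well controls, were summarized as area under the curve and its mean-centred Z-score.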

| SMILES | Potency |
| --- | --- |
| COc1cc2cc(c1Cl)N(C)C(=O)C[C@H](OC(=O)C(C)C)[C@]1(C)O[C@@H]1[C@H](C)[C@@H]1C[C@@](O)(NC(=O)O1)[C@H](OC)/C=C/C=C(\C)C2 | inactive |
| CO[C@H]1CCC(O[C@H]2C[C@H]([C@]3(C)CC[C@]4(C[C@H](O)[C@@H](C)[C@@H]([C@@H](C)/C=C(\C)C(=O)[C@H](C)C[C@H](C)C(=O)O)O4)O3)O[C@]3(O[C@@H]([C@H]4O[C@@](O)(CO)[C@H](C)C[C@@H]4C)C[C@@H]3C)[C@@H]2C)O[C@@H]1C (stereo partly drawn) | 372 nM (active) |
| O=C(CBr)N1CC([N+](=O)[O-])([N+](=O)[O-])C1 | 34000 nM (active) |
| COC(=O)[C@]12CCC(C)(C)C[C@H]1[C@H]1C(=O)C=C3[C@@]4(C)C=C(C#N)C(=O)C(C)(C)[C@@H]4CC[C@@]3(C)[C@]1(C)CC2 | 417 nM (active) |
| COC[C@@H](NC(C)=O)C(=O)NCc1ccccc1 | inactive |
| CC1(C)CC(O)CC(C)(C)N1O | inactive |
| C[C@@]12OC(=O)[C@]1([C@@H](O)[C@@H]1C=CCCC1)NC(=O)[C@@H]2CCCl | 23.5 nM (active) |
| CC(=O)O[C@@]12CO[C@@H]1C[C@H](O)[C@@]1(C)C(=O)[C@H](O)C3=C(C)[C@@H](O)C[C@@](O)([C@@H](OC(=O)c4ccccc4)[C@H]21)C3(C)C | 23500 nM (active) |
| COCC1(CO)C(=O)C2CCN1CC2 (stereo not drawn) | 10500 nM (active) |
| COc1cc2c(cc1F)C(c1ccccc1Cl)=Nc1c(n[nH]c1C)N2 | 1860 nM (active) |
| CC(=O)OC[C@H]1O[C@@H]([S-])[C@H](OC(C)=O)[C@@H](OC(C)=O)[C@@H]1OC(C)=O.CC[PH+](CC)CC.[Au] | 235 nM (active) |
| C[C@@H]1CC[C@@]2(OC1)O[C@H]1C[C@H]3[C@@H]4CC=C5C[C@@H](O[C@@H]6O[C@H](CO)[C@@H](O[C@@H]7O[C@@H](C)[C@H](O)[C@@H](O)[C@H]7O)[C@H](O)[C@H]6O[C@@H]6O[C@@H](C)[C@H](O)[C@@H](O)[C@H]6O)CC[C@]5(C)[C@H]4CC[C@]3(C)[C@H]1[C@@H]2C | 5900 nM (active) |
| C[C@]12CC[C@H](O)CC1=CC[C@@H]1[C@@H]2CC[C@]2(C)C(=O)CC[C@@H]12 | inactive |
| C/C(=C\c1csc(C)n1)[C@@H]1C[C@@H]2O[C@]2(C)CCC[C@H](C)[C@H](O)[C@@H](C)C(=O)C(C)(C)[C@@H](O)CC(=O)O1 | 9.3 nM (active) |
